Reference: paper PMC7862700, “An all-to-all approach to the identification of sequence-specific readers for epigenetic DNA modifications on cytosine”

Key:
Assay in all cases: DAPPL (digital affinity profiling via proximity ligation, sequencing); 10 mM Tris-HCl pH 7.5, 50 mM NaCl, 1 mM DTT, 4% glycerol, room temperature, 30 min; GST-TFs on glutathione beads, 16-mer random dsDNA library, 0.1% formaldehyde crosslink after washing; high values mean tight binding
FLI1 = target: T1, FLI1 (Homo sapiens, UniProt Q01543 1-452); conditions: protein: recombinant; tags: N-terminal GST; dsDNA, one strand shown
T1 sequence: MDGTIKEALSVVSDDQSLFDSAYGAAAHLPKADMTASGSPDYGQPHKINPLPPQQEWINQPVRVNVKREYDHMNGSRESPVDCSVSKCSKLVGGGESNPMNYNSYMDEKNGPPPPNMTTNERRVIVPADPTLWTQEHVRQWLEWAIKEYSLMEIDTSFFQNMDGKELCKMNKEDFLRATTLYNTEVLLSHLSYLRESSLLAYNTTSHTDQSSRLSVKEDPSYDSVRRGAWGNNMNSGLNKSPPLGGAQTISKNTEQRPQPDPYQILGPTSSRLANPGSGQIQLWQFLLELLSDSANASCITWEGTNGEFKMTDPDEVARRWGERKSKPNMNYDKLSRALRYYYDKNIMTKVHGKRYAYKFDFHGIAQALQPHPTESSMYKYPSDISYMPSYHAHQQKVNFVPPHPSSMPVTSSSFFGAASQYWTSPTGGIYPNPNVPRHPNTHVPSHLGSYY
Outline: (§1)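 A tag-only sample was pooled with DNA-barcoded human transcription factors that had been expressed in yeast as GST fusions and captured on glutathione beads. The pools were incubated for 30 min at room temperature with 200 nmole of a random double-stranded 16-mer DNA library in Tris/NaCl/DTT/glycerol buffer, then washed, crosslinked with 0.1% formaldehyde, proximity-ligated (BsaI/T4 ligase, 1 h, 37 °C), PCR-amplified and sequenced on an Illumina NextSeq500. Binding signal is each hexamer's read frequency for a factor divided by its frequency for the tag-only sample.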

ELK1 = target: T2, ELK1 (Homo sapiens, UniProt P19419 1-428); conditions: protein: recombinant; tags: N-terminal GST; dsDNA, one strand shown
T2 sequence: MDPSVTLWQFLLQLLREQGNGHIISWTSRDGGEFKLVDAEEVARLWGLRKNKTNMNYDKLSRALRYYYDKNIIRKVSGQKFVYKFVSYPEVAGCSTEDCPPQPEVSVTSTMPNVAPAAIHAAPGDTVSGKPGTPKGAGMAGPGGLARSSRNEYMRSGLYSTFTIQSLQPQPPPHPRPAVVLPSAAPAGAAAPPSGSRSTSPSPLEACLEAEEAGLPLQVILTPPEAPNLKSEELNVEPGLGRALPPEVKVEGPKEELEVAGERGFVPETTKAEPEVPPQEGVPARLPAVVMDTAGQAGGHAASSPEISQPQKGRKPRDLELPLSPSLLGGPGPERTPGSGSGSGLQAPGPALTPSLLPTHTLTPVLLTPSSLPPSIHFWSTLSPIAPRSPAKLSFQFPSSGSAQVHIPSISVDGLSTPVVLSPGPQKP
Outline: as §1

GABPA = target: T3, GABPA (Homo sapiens, UniProt Q06546 1-454); conditions: protein: recombinant; tags: N-terminal GST; dsDNA, one strand shown
T3 sequence: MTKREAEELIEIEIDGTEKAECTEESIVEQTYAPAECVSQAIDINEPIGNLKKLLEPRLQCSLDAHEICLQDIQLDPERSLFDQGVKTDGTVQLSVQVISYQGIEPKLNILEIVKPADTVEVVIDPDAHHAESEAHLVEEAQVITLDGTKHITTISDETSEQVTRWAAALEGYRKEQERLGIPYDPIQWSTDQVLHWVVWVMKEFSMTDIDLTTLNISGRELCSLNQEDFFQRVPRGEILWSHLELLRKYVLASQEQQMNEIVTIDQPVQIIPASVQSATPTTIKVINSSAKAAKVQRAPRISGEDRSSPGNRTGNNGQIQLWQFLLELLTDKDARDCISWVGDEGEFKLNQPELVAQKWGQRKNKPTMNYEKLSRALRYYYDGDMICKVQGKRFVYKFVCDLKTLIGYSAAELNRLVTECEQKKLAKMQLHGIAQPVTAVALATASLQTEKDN
Outline: as §1

ERG = target: T4, ERG (Homo sapiens, UniProt P11308 1-479); conditions: protein: recombinant; tags: N-terminal GST; dsDNA, one strand shown
T4 sequence: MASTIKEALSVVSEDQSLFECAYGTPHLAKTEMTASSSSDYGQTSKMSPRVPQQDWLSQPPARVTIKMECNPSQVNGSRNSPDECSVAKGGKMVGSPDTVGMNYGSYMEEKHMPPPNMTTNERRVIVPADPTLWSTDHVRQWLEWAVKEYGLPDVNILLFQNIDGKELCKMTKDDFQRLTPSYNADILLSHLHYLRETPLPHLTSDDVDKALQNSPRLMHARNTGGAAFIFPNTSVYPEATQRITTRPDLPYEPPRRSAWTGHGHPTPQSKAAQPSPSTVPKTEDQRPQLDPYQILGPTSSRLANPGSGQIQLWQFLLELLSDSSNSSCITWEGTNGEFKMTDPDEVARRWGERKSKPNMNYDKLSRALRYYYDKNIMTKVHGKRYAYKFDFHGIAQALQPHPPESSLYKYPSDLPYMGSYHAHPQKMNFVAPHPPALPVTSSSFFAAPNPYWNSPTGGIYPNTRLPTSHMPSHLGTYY
Outline: as §1

ELF1 = ELF1 (Homo sapiens, UniProt P32519 1-619); conditions: protein: recombinant; tags: N-terminal GST; dsDNA, one strand shown
Sequence of ELF1 (P32519 whole entry): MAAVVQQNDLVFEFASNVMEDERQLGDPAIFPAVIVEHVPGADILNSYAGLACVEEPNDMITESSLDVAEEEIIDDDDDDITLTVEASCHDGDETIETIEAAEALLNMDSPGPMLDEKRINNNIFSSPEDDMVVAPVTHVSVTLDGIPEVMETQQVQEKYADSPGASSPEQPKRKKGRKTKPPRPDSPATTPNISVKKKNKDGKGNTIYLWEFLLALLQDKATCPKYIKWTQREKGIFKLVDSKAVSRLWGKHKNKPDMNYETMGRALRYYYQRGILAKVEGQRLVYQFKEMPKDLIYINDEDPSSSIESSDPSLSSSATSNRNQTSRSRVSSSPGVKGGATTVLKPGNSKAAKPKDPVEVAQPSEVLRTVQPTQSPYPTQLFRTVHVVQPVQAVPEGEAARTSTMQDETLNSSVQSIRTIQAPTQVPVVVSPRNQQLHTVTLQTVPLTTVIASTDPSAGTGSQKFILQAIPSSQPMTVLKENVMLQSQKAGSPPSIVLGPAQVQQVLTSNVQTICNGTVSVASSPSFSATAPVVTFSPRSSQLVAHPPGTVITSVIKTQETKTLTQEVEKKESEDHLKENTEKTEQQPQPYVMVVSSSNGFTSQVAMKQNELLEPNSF
Outline: as §1

EHF = target: T5, EHF (Homo sapiens, UniProt Q9NZC4 1-300); conditions: protein: recombinant; tags: N-terminal GST; dsDNA, one strand shown
T5 sequence: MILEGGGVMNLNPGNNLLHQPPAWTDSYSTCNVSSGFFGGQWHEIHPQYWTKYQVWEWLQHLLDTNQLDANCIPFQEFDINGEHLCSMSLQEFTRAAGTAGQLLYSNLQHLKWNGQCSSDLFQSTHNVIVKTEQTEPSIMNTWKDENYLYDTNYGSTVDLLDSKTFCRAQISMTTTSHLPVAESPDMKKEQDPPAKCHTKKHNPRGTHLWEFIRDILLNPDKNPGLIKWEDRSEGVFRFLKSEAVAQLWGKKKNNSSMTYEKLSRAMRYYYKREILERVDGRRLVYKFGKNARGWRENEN
Outline: as §1

SPI1 = SPI1 (Homo sapiens, UniProt P17947 1-270); conditions: protein: recombinant; tags: N-terminal GST; dsDNA, one strand shown
Outline: as §1

SPIB = SPIB (Homo sapiens, UniProt Q01892 1-262); conditions: protein: recombinant; tags: N-terminal GST; dsDNA, one strand shown
Sequence of SPIB (Q01892 whole entry): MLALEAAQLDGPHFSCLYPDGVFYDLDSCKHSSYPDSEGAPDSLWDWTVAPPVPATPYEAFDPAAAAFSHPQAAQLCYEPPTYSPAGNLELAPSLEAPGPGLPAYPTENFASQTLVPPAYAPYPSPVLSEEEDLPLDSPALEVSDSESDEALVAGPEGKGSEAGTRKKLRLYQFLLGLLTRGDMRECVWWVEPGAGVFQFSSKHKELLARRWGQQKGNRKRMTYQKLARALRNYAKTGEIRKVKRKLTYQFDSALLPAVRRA
Outline: as §1

ELK3 = target: T6, ELK3 (Homo sapiens, UniProt P41970 1-407); conditions: protein: recombinant; tags: N-terminal GST; dsDNA, one strand shown
T6 sequence: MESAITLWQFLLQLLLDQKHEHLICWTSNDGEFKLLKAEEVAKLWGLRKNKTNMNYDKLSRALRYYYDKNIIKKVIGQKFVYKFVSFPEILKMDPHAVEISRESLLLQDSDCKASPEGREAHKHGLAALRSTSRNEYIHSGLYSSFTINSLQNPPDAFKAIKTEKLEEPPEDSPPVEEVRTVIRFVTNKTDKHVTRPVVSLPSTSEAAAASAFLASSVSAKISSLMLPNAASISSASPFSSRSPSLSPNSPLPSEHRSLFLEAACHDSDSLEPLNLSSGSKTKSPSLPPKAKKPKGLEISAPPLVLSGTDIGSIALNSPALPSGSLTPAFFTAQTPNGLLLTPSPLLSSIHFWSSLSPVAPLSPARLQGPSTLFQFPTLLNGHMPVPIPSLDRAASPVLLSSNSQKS
Outline: as §1

FEV = target: T7, FEV (Homo sapiens, UniProt Q99581 1-238); conditions: protein: recombinant; tags: N-terminal GST; dsDNA, one strand shown
T7 sequence: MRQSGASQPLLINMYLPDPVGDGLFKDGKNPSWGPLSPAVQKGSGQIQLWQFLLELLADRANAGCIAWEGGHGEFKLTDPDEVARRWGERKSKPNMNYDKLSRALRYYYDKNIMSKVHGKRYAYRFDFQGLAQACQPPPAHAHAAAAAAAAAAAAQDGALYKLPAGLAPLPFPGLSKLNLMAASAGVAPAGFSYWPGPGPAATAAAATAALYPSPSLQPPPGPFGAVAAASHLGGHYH
Outline: as §1

ETV5 = ETV5 (Homo sapiens, UniProt P41161 1-510); conditions: protein: recombinant; tags: N-terminal GST; dsDNA, one strand shown
Sequence of ETV5 (P41161 whole entry): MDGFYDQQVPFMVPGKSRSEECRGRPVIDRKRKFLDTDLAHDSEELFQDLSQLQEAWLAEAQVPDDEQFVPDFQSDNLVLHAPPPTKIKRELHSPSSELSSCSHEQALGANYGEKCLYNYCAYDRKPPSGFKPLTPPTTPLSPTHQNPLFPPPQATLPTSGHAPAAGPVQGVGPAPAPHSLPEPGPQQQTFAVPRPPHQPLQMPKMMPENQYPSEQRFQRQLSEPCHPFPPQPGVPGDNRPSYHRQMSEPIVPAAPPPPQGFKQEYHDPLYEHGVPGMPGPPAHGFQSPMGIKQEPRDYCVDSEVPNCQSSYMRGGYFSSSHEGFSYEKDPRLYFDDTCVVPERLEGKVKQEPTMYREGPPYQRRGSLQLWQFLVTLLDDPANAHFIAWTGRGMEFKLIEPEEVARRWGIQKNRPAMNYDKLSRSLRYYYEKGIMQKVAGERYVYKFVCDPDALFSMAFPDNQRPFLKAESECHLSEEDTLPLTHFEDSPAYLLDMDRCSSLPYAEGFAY
Outline: as §1

HSF1 = HSF1 (Homo sapiens, UniProt Q00613 1-529); conditions: protein: recombinant; tags: N-terminal GST; chain copies: 3; dsDNA, one strand shown
Sequence of HSF1 (Q00613 whole entry): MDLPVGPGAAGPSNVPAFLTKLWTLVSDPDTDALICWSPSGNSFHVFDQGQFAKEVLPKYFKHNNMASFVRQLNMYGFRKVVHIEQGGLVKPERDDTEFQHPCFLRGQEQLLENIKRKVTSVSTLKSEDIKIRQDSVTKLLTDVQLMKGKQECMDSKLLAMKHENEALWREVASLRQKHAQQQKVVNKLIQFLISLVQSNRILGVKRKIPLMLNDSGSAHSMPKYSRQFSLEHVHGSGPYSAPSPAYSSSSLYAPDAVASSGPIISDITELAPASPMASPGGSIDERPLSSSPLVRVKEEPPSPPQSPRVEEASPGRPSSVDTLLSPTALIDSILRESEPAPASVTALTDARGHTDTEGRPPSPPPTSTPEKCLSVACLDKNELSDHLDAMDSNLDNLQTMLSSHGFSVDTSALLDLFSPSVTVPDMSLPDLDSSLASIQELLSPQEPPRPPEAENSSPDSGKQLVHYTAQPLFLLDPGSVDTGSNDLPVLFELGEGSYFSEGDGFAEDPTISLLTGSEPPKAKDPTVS
Outline: as §1

SPIC = target: T8, SPIC (Homo sapiens, UniProt Q8N5J4 1-248); conditions: protein: recombinant; tags: N-terminal GST; dsDNA, one strand shown
T8 sequence: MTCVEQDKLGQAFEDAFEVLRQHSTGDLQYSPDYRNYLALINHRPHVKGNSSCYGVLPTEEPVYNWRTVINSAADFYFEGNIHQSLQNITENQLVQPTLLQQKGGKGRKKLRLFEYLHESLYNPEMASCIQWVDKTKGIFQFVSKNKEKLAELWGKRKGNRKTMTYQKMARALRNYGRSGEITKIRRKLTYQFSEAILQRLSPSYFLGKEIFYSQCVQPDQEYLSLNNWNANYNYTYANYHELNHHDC
Outline: as §1

ELF4 = ELF4 (Homo sapiens, UniProt Q99607 1-663); conditions: protein: recombinant; tags: N-terminal GST; dsDNA, one strand shown
Sequence of ELF4 (Q99607 whole entry): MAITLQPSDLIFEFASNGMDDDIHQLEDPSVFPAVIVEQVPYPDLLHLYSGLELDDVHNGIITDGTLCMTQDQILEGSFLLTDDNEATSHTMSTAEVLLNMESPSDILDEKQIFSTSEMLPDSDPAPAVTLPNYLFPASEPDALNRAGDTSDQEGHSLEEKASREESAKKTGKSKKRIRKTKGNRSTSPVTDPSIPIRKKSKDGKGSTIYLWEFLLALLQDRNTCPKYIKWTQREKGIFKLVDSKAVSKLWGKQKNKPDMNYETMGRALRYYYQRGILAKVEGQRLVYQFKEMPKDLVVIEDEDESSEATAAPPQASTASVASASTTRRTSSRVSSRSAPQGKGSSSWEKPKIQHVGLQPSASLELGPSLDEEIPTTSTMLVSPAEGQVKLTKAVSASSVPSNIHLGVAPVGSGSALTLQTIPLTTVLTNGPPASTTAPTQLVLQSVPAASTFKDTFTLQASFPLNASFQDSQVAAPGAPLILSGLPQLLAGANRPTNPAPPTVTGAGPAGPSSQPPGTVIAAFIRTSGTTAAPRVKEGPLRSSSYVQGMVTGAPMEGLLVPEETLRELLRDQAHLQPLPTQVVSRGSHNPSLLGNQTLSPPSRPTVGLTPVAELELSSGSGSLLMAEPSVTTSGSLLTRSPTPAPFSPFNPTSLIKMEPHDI
Outline: as §1

ELK4 = target: T9, ELK4 (Homo sapiens, UniProt P28324-2 1-405); conditions: protein: recombinant; tags: N-terminal GST; dsDNA, one strand shown
T9 sequence: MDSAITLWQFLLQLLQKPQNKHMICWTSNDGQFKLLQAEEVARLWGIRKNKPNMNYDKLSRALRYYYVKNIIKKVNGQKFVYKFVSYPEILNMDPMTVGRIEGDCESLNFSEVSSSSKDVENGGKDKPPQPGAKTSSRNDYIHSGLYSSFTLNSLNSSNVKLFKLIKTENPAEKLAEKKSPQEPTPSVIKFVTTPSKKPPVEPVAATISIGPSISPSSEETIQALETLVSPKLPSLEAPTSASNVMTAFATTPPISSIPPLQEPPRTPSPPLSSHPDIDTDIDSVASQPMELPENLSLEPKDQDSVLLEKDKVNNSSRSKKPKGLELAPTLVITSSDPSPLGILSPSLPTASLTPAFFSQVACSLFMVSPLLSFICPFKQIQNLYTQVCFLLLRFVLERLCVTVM
Outline: as §1

ETV2 = target: T10, ETV2 (Homo sapiens, UniProt O00321 1-342); conditions: protein: recombinant; tags: N-terminal GST; dsDNA, one strand shown
T10 sequence: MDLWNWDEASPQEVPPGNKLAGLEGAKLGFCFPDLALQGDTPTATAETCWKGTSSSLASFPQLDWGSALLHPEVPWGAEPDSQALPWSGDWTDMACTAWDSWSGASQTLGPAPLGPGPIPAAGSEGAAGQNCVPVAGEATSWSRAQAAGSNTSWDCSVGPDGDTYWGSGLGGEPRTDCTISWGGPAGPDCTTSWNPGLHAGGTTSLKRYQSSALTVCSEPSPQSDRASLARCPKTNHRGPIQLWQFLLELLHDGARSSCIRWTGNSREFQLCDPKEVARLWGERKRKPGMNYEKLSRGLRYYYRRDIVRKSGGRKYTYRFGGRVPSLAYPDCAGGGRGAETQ
Outline: as §1

ELF3 = target: T11, ELF3 (Homo sapiens, UniProt P78545 1-371); conditions: protein: recombinant; tags: N-terminal GST; dsDNA, one strand shown
T11 sequence: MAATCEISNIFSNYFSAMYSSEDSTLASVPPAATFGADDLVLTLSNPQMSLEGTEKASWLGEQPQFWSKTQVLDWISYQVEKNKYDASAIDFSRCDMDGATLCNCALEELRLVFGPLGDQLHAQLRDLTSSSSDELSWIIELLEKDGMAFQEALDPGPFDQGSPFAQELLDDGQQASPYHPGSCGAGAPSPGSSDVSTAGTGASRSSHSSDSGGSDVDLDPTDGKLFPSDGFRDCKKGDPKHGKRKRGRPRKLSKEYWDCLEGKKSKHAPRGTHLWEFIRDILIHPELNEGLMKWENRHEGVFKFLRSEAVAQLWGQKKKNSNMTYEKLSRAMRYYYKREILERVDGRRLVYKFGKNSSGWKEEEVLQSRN
Outline: as §1

CRX = CRX (Homo sapiens, UniProt O43186 1-299); conditions: protein: recombinant; tags: N-terminal GST; dsDNA, one strand shown
Sequence of CRX (O43186 whole entry): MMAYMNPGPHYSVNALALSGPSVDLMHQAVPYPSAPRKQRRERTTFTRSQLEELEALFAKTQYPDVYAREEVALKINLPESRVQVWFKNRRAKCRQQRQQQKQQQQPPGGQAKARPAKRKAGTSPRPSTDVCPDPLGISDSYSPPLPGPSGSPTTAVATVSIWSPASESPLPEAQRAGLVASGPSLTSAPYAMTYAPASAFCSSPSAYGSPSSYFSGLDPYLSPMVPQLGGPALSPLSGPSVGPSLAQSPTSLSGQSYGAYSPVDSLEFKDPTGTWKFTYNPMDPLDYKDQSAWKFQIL
Outline: as §1

ETV1 = ETV1 (Homo sapiens, UniProt P50549 1-477); conditions: protein: recombinant; tags: N-terminal GST; dsDNA, one strand shown
Sequence of ETV1 (P50549 whole entry): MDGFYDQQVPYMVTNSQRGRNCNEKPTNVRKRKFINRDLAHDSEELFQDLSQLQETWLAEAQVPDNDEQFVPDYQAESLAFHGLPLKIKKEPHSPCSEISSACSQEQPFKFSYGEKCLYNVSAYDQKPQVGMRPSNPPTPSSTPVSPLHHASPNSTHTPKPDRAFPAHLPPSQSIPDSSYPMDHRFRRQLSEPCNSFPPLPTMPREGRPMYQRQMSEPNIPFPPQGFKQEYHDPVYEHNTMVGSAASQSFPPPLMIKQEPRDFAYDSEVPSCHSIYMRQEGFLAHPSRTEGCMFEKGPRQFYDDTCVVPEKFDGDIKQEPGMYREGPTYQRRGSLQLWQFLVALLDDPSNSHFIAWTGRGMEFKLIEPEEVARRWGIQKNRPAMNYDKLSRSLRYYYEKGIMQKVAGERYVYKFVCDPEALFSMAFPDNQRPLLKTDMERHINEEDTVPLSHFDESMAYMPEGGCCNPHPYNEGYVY
Outline: as §1

Sequence: TTAATA
- binding signal (FLI1): 1.28 fold enrichment (6-mer frequency, TF over GST control)
- binding signal (ELK1): 1.23 fold enrichment (6-mer frequency, TF over GST control)
- binding signal (GABPA): 1.18 fold enrichment (6-mer frequency, TF over GST control)
- binding signal (ERG): 1.16 fold enrichment (6-mer frequency, TF over GST control)
- binding signal (ELF1): 1.16 fold enrichment (6-mer frequency, TF over GST control)
- binding signal (EHF): 1.23 fold enrichment (6-mer frequency, TF over GST control)
- binding signal (SPI1): 1.09 fold enrichment (6-mer frequency, TF over GST control)
- binding signal (SPIB): 1.22 fold enrichment (6-mer frequency, TF over GST control)
- binding signal (ELK3): 1.29 fold enrichment (6-mer frequency, TF over GST control)
- binding signal (FEV): 1.19 fold enrichment (6-mer frequency, TF over GST control)
- binding signal (ETV5): 1.15 fold enrichment (6-mer frequency, TF over GST control)
- binding signal (HSF1): 2.09 fold enrichment (6-mer frequency, TF over GST control)
- binding signal (SPIC): 1.11 fold enrichment (6-mer frequency, TF over GST control)
- binding signal (ELF4): 1.23 fold enrichment (6-mer frequency, TF over GST control)
- binding signal (ELK4): 1.08 fold enrichment (6-mer frequency, TF over GST control)
- binding signal (ETV2): 1.25 fold enrichment (6-mer frequency, TF over GST control)
- binding signal (ELF3): 1.06 fold enrichment (6-mer frequency, TF over GST control)
- binding signal (CRX): 3.19 fold enrichment (6-mer frequency, TF over GST control)
- binding signal (ETV1): 1.09 fold enrichment (6-mer frequency, TF over GST control)
